This note sets out measurements from PubChem BioAssay (EPA / NIEHS).

One may read the AC50 as the concentration giving half of the maximal activity seen.

SMILES strings stand for the structures. Active and inactive are the calls of the source. The calls were made as follows: active = hit-call score of the fitted dose curve at least 0.9, where 1 is the maximum; inactive = score below 0.9.

A short description of this assay: ATG_PBREM_CIS: Attagene CIS-FACTORIAL HepG2 Assay for human Phenobarbital-responsive Enhancer Module (PBREM) (AID 2282955). The settings on record: HepG2 PBREM cis-reporter, Attagene multiplexed transcription; actives raise or lower the signal. The protocol: ATG_CIS is a cell-based, multiplexed-readout assay that uses HepG2, a human liver cell line, with measurements taken at 24 hours after chemical dosing in a 24-well plate.ATG_PBREM_CIS is one of 52 assay component(s) measured or calculated from the ATG_CIS assay. It is designed to make measurements of mRNA induction, a form of inducible reporter, as detected with fluorescence intensity signals by Reverse transcription polymerase chain reaction (RT-PCR) and Capillary electrophoresis technology.Data from the assay component ATG_PBREM_CIS was analyzed into 1 assay endpoint. This assay endpoint, ATG_PBREM_CIS, was analyzed with bidirectional fitting relative to DMSO as the negative control and baseline of activity. Using a type of inducible reporter, measures of mRNA for gain or loss-of-signal activity can be used to understand the reporter gene at the transcription factor-level as they relate to the gene NR1I3. Furthermore, this assay endpoint can be referred to as a primary readout, because this assay has produced multiple assay endpoints where this one serves a reporter gene function. To generalize the intended target to other relatable targets, this assay endpoint is annotated to the nuclear receptor intended target family, where the subfamily is non-steroidal.
Human liver HepG2 cells are transiently transfected with multiple reporter transcription units (MRTUs) in 6-well plates using FuGene 6 reagent (Roche; 3 ml FuGene/1 mg DNA). The MRTU constructs are regulated by a cis-regulating element (promoter). […] A major difference between the CIS and TRANS system is that in CIS activities of endogenous TFs are measured, whereas the TRANS assay evaluates changes in activities of exogenous, chimeric NR-Gal4 proteins. […] At the end of 24 hour incubation, total RNA was isolated using TriZol reagent (Invitrogen). The isolated RNA is then reverse-transcribed using oligo(dT) primer and Mo-MLV reverse transcriptase (Invitrogen) with DNAse I (Ambion) treatment for 30 min. The one-tenth of the produced cDNA was amplified by PCR using Taq DNA polymerase (Invitrogen) and two reporter sequence-specific primers. The PCR products were fluorescently labeled by primer extension with 6-arboxyfluorescein (6-FAM) 5'-labeled reporter sequence-specific primer (2 min at 95 C, 20 s at 68 C and 10 min at 72 C) and these products were digested with 5U of HpaI (New England Biolabs) for 2h at 37 C. The fragments were purified using Qiaquick PCR columns (Qiagen), analyzed on an ABI 3130xL genetic analyzer (Applied Biosystems) with peak positions identified by using a set of X-rhodamine (ROX)-labeled MapMarker1000 molecular weight standards (BioVentures). The raw capillary electrophoresis data was processed using Attagraph software (Attagene).
Turning to `CC(=O)OCc1ccco1`, the outcome was inactive.

With `CCCCCCCCCCOC(C)=O`, the outcome was inactive.

As to `O=C(Nc1ccccc1)c1ccccc1O`, the outcome was inactive.

For `C=C(C)[C@H]1CC=C(C)CC1`, the result was inactive.

For `CCOC(=O)CC(C(C)=O)C(C)=O`, the result was inactive.

`CC(C)CCCCCOC(=O)CCS`: the result was inactive.

Turning to `CCc1ccc2c(c1)C(=O)c1ccccc1C2=O`, the result was inactive.

Turning to `CC=CC(F)(F)C(F)(F)C(F)(F)F`, the outcome was inactive.

Take `CC1(C)S[C@@H]2[C@H](NC(=O)COc3ccccc3)C(=O)N2[C@H]1C(=O)O`: the result was inactive.

For `Nc1nc2ccccc2[nH]1`, the result was inactive.

In the case of `C=CC(=O)OCCC(=O)O`, the outcome was inactive.

`CCCCCCOc1cc(C)c(O)c(C)c1C`: the AC50 was 11.1 µM (active).

Turning to `COCc1c(C(C)C)nc(C(C)C)c(/C=C/[C@@H](O)C[C@@H](O)CC(=O)O)c1-c1ccc(F)cc1`, the result was inactive.

Turning to `Cc1ccc2oc(=O)ccc2c1`, the result was inactive.

For `NNC(=O)c1cccc(C(=O)NN)c1`, the result was inactive.

Regarding `CC=CC(=O)N(CC)c1ccccc1C`, the result was inactive.

Consider `N#CCc1ccc(Cl)cc1Cl`, for which the outcome was inactive.

Turning to `Cc1oncc1C(=O)Nc1ccc(C(F)(F)F)cc1`, the AC50 is 143 µM (active).

`CC(C)CC(O)Cc1ccccc1` (stereo not given): the outcome was inactive.

Consider `O=c1c2ccccc2nnn1CCl`, for which the outcome was inactive.

For `Cc1c(C)c([N+](=O)[O-])c(C(C)(C)C)c([N+](=O)[O-])c1C`, the result was inactive.

Consider `C=CC(C)(C)C`, for which the result was inactive.

Turning to `Nc1ccc(Oc2ccc(N)c(N)c2)cc1`, the outcome was inactive.

As for `Cn1c([N+](=O)[O-])cnc1COC(N)=O`, the result was inactive.

Consider `C=C1C2CCC(C2)C1(C)C` (stereo not given), for which the outcome was inactive.

Regarding `CC=CCO`, the result was inactive.

Take `CCOC(=O)c1ccc(N(C)C)cc1`: the outcome was inactive.

Take `COC(=O)/C=C/C(C)=C\C=C\C(C)=C\C=C\C=C(C)\C=C\C=C(C)\C=C\C(=O)O`: the result was inactive.

Regarding `O=C1CCCCCCCCCCCCCCCO1`, the result was inactive.

Take `O=c1[nH]nc(-c2ccc([N+](=O)[O-])o2)o1`: the result was inactive.

`O=C1CCCCCCCCCCC(=O)OCCO1`: the result was inactive.

Regarding `O=C(O)CC(C(=O)O)C(CC(=O)O)C(=O)O` (stereo not given), the result was inactive.

Regarding `O=C(O)c1ccccc1Nc1cccc(C(F)(F)F)c1`, the result was inactive.

Regarding `COC(=O)c1c(C)cc(O)c(C)c1O`, the result was inactive.

In the case of `O=c1cc(-c2ccccc2)oc2ccccc12`, the half-maximal activity concentration (AC50) was 99.5 µM (active).

On to `CC/C=C\CCOC(=O)CCCCC`, for which the outcome was inactive.

In the case of `C=COCCCC`, the outcome was inactive.

As to `CC1=CC[C@H](C(C)C)C=C1`, the result was inactive.

In the case of `CN(C)CCCN(C)C`, the result was inactive.

Consider `CC(C)(C)c1ccc(N)cc1`, for which the outcome was inactive.
